Measurements reported in PMC7862700, “An all-to-all approach to the identification of sequence-specific readers for epigenetic DNA modifications on cytosine”.

Experiments:
Assay in all cases: DAPPL (digital affinity profiling via proximity ligation, sequencing); 10 mM Tris-HCl pH 7.5, 50 mM NaCl, 1 mM DTT, 4% glycerol, room temperature, 30 min; GST-TFs on glutathione beads, 16-mer random dsDNA library, 0.1% formaldehyde crosslink after washing; high values mean tight binding
Details in all cases: protein: recombinant; tags: N-terminal GST; dsDNA, one strand shown
FLI1 = biological target: T1, FLI1 (Homo sapiens, UniProt Q01543 1-452)
T1 sequence: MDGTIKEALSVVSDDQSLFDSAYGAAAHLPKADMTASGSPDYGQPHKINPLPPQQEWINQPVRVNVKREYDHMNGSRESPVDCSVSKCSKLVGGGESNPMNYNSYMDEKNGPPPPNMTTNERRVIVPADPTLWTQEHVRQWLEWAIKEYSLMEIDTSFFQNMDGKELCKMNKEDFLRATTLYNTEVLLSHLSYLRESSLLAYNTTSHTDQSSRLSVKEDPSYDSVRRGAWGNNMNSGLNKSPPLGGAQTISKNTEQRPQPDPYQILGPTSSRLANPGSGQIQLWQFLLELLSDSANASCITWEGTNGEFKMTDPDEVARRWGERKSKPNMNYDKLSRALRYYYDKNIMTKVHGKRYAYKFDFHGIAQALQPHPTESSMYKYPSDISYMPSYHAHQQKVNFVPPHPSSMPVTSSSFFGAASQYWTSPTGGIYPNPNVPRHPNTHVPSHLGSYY
How it was run: (§1)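 The binding signal reported is, for every hexamer, its read frequency for a factor over its read frequency for the tag-only sample. Reads came from pools of yeast-expressed, GST-fused human transcription factors on glutathione beads, barcoded with DNA and mixed with that sample, which were incubated with 200 nmole of a random double-stranded 16-mer DNA library in Tris/NaCl/DTT/glycerol buffer at room temperature for 30 min. After washing, the pools were crosslinked with 0.1% formaldehyde, proximity-ligated with BsaI/T4 ligase for 1 h at 37 °C, PCR-amplified and sequenced on an Illumina NextSeq500.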

ELK1 = biological target: T2, ELK1 (Homo sapiens, UniProt P19419 1-428)
T2 sequence: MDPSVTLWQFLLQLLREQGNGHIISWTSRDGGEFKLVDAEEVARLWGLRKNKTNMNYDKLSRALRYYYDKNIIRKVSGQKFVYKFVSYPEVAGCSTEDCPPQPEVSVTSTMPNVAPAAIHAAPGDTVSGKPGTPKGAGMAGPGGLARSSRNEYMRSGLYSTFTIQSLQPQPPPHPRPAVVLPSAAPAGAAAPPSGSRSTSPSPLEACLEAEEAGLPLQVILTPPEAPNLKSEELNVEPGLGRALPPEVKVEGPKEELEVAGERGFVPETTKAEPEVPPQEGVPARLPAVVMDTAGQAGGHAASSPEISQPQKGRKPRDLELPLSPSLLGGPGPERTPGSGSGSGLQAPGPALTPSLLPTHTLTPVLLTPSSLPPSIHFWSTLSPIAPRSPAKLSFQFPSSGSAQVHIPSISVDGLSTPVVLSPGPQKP
How it was run: as §1

GABPA = biological target: T3, GABPA (Homo sapiens, UniProt Q06546 1-454)
T3 sequence: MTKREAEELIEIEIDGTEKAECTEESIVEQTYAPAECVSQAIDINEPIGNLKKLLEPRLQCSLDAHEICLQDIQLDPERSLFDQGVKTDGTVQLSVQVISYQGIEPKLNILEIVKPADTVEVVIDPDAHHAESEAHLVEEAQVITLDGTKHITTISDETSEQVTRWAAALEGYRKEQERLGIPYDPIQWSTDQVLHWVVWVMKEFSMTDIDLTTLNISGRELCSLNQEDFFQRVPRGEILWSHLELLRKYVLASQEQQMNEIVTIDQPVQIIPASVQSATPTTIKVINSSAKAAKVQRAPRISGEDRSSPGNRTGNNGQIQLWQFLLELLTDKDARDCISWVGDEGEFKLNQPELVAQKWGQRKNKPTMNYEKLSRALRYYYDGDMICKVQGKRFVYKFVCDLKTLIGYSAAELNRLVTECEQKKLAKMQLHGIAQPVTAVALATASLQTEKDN
How it was run: as §1

ERG = biological target: T4, ERG (Homo sapiens, UniProt P11308 1-479)
T4 sequence: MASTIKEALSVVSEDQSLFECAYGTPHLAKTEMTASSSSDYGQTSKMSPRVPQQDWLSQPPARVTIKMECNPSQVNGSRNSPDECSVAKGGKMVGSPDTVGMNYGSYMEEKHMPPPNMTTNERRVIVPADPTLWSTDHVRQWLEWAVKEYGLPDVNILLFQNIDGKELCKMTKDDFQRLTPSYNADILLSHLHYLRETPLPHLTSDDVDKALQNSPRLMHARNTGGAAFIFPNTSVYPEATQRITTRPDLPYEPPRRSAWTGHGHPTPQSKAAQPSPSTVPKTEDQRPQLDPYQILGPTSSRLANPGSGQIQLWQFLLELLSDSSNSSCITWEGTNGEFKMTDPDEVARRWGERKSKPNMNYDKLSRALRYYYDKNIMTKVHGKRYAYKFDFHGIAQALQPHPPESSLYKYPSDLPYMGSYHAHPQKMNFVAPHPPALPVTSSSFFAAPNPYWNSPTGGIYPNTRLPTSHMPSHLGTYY
How it was run: as §1

ELF1 = ELF1 (Homo sapiens, UniProt P32519 1-619)
Chain of ELF1 (P32519 whole entry): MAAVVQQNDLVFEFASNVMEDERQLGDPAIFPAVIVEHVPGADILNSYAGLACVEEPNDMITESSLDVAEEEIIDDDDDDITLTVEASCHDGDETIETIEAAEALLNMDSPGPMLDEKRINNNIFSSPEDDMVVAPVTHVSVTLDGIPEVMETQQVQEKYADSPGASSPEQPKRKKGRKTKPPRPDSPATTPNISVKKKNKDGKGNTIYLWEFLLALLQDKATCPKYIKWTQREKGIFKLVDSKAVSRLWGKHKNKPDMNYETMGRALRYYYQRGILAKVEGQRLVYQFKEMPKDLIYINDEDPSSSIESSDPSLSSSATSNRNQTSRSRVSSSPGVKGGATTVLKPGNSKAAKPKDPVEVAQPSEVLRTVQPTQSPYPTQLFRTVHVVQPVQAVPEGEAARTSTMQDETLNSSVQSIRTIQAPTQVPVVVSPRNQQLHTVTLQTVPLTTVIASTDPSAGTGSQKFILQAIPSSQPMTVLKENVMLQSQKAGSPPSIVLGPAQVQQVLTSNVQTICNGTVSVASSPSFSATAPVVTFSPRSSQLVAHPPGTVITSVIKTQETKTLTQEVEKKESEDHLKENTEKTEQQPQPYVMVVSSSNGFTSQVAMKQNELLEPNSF
How it was run: as §1

EHF = biological target: T5, EHF (Homo sapiens, UniProt Q9NZC4 1-300)
T5 sequence: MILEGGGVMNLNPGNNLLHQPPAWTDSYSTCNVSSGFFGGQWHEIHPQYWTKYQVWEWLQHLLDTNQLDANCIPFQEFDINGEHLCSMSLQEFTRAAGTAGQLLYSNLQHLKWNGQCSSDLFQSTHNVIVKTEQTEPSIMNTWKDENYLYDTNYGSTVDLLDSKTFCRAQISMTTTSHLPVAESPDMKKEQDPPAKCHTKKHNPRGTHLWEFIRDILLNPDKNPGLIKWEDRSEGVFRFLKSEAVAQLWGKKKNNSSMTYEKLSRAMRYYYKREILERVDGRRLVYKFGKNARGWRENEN
How it was run: as §1

SPI1 = SPI1 (Homo sapiens, UniProt P17947 1-270)
How it was run: as §1

SPIB = SPIB (Homo sapiens, UniProt Q01892 1-262)
Chain of SPIB (Q01892 whole entry): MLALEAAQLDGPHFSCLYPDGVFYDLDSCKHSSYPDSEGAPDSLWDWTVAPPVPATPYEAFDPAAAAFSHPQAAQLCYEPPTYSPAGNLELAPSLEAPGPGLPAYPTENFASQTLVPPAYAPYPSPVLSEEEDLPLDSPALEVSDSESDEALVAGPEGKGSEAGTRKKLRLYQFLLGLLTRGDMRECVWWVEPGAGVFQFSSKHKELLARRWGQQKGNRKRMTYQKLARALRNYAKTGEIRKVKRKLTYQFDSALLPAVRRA
How it was run: as §1

ELK3 = biological target: T6, ELK3 (Homo sapiens, UniProt P41970 1-407)
T6 sequence: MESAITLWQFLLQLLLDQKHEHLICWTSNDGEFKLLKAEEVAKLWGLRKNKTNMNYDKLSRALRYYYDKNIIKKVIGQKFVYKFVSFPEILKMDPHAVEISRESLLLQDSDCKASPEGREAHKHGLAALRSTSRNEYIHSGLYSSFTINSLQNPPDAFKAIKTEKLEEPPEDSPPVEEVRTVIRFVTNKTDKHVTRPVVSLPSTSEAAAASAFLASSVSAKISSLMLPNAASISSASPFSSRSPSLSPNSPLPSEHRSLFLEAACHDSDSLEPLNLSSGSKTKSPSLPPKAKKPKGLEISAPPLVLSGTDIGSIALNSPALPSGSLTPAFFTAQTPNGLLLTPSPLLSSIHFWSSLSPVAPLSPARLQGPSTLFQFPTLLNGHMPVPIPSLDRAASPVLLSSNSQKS
How it was run: as §1

TACGCT
binding signal (FLI1): 1.3 fold enrichment (6-mer frequency, TF over GST control)
binding signal (ELK1): 1.26 fold enrichment (6-mer frequency, TF over GST control)
binding signal (GABPA): 1.4 fold enrichment (6-mer frequency, TF over GST control)
binding signal (ERG): 1.34 fold enrichment (6-mer frequency, TF over GST control)
binding signal (ELF1): 1.34 fold enrichment (6-mer frequency, TF over GST control)
binding signal (EHF): 1.25 fold enrichment (6-mer frequency, TF over GST control)
binding signal (SPI1): 1.31 fold enrichment (6-mer frequency, TF over GST control)
binding signal (SPIB): 1.18 fold enrichment (6-mer frequency, TF over GST control)
binding signal (ELK3): 1.36 fold enrichment (6-mer frequency, TF over GST control)

AACTGG
binding signal (FLI1): 1.22 fold enrichment (6-mer frequency, TF over GST control)
binding signal (ELK1): 1.22 fold enrichment (6-mer frequency, TF over GST control)
binding signal (GABPA): 1.29 fold enrichment (6-mer frequency, TF over GST control)
binding signal (ERG): 1.31 fold enrichment (6-mer frequency, TF over GST control)
binding signal (ELF1): 1.27 fold enrichment (6-mer frequency, TF over GST control)
binding signal (EHF): 1.17 fold enrichment (6-mer frequency, TF over GST control)
binding signal (SPI1): 1.31 fold enrichment (6-mer frequency, TF over GST control)
binding signal (SPIB): 1.25 fold enrichment (6-mer frequency, TF over GST control)
binding signal (ELK3): 1.28 fold enrichment (6-mer frequency, TF over GST control)

ACTCGT
binding signal (FLI1): 1.19 fold enrichment (6-mer frequency, TF over GST control)
binding signal (ELK1): 1.37 fold enrichment (6-mer frequency, TF over GST control)
binding signal (GABPA): 1.26 fold enrichment (6-mer frequency, TF over GST control)
binding signal (ERG): 1.19 fold enrichment (6-mer frequency, TF over GST control)
binding signal (ELF1): 1.25 fold enrichment (6-mer frequency, TF over GST control)
binding signal (EHF): 1.26 fold enrichment (6-mer frequency, TF over GST control)
binding signal (SPI1): 1.17 fold enrichment (6-mer frequency, TF over GST control)
binding signal (SPIB): 1.26 fold enrichment (6-mer frequency, TF over GST control)
binding signal (ELK3): 1.19 fold enrichment (6-mer frequency, TF over GST control)

TATCAC
binding signal (FLI1): 1.33 fold enrichment (6-mer frequency, TF over GST control)
binding signal (ELK1): 1.25 fold enrichment (6-mer frequency, TF over GST control)
binding signal (GABPA): 1.04 fold enrichment (6-mer frequency, TF over GST control)
binding signal (ERG): 1.17 fold enrichment (6-mer frequency, TF over GST control)
binding signal (ELF1): 1.3 fold enrichment (6-mer frequency, TF over GST control)
binding signal (EHF): 1.19 fold enrichment (6-mer frequency, TF over GST control)
binding signal (SPI1): 1.28 fold enrichment (6-mer frequency, TF over GST control)
binding signal (SPIB): 1.22 fold enrichment (6-mer frequency, TF over GST control)
binding signal (ELK3): 1.23 fold enrichment (6-mer frequency, TF over GST control)

TTAATA
binding signal (FLI1): 1.28 fold enrichment (6-mer frequency, TF over GST control)
binding signal (ELK1): 1.23 fold enrichment (6-mer frequency, TF over GST control)
binding signal (GABPA): 1.18 fold enrichment (6-mer frequency, TF over GST control)
binding signal (ERG): 1.16 fold enrichment (6-mer frequency, TF over GST control)
binding signal (ELF1): 1.16 fold enrichment (6-mer frequency, TF over GST control)
binding signal (EHF): 1.23 fold enrichment (6-mer frequency, TF over GST control)
binding signal (SPI1): 1.09 fold enrichment (6-mer frequency, TF over GST control)
binding signal (SPIB): 1.22 fold enrichment (6-mer frequency, TF over GST control)
binding signal (ELK3): 1.29 fold enrichment (6-mer frequency, TF over GST control)

TCTTAT
binding signal (FLI1): 1.41 fold enrichment (6-mer frequency, TF over GST control)
binding signal (ELK1): 1.33 fold enrichment (6-mer frequency, TF over GST control)
binding signal (GABPA): 1.25 fold enrichment (6-mer frequency, TF over GST control)
binding signal (ERG): 1.27 fold enrichment (6-mer frequency, TF over GST control)
binding signal (ELF1): 1.28 fold enrichment (6-mer frequency, TF over GST control)
binding signal (EHF): 1.16 fold enrichment (6-mer frequency, TF over GST control)
binding signal (SPI1): 1.28 fold enrichment (6-mer frequency, TF over GST control)
binding signal (SPIB): 1.22 fold enrichment (6-mer frequency, TF over GST control)
binding signal (ELK3): 1.31 fold enrichment (6-mer frequency, TF over GST control)

CTTCGC
binding signal (FLI1): 1.43 fold enrichment (6-mer frequency, TF over GST control)
binding signal (ELK1): 1.56 fold enrichment (6-mer frequency, TF over GST control)
binding signal (GABPA): 1.5 fold enrichment (6-mer frequency, TF over GST control)
binding signal (ERG): 1.53 fold enrichment (6-mer frequency, TF over GST control)
binding signal (ELF1): 1.46 fold enrichment (6-mer frequency, TF over GST control)
binding signal (EHF): 1.32 fold enrichment (6-mer frequency, TF over GST control)
binding signal (SPI1): 1.42 fold enrichment (6-mer frequency, TF over GST control)
binding signal (SPIB): 1.6 fold enrichment (6-mer frequency, TF over GST control)
binding signal (ELK3): 1.7 fold enrichment (6-mer frequency, TF over GST control)

AATCTT
binding signal (FLI1): 1.36 fold enrichment (6-mer frequency, TF over GST control)
binding signal (ELK1): 1.24 fold enrichment (6-mer frequency, TF over GST control)
binding signal (GABPA): 1.28 fold enrichment (6-mer frequency, TF over GST control)
binding signal (ERG): 1.32 fold enrichment (6-mer frequency, TF over GST control)
binding signal (ELF1): 1.29 fold enrichment (6-mer frequency, TF over GST control)
binding signal (EHF): 1.29 fold enrichment (6-mer frequency, TF over GST control)
binding signal (SPI1): 1.26 fold enrichment (6-mer frequency, TF over GST control)
binding signal (SPIB): 1.29 fold enrichment (6-mer frequency, TF over GST control)
binding signal (ELK3): 1.44 fold enrichment (6-mer frequency, TF over GST control)
